According to PubChem BioAssay AID1259309 (ICCB-Longwood Screening Facility, Harvard Medical School, 2017):
“And” between values parts separate entries of the source, which are not always exact repeats. Equal values may be shown once. Out of some 330,000 compounds screened, about 1,800 (0.55%) were called active. Many of the other results were omitted from the sample, so actives are more common in it than they were. Unmarked numbers belong to inactive results. Cut-off read from the data, not from the text of the source: active = growth inhibition above about 68%; inactive = the rest.

Assay: growth inhibition of ugtP-null S. aureus, primary screen, RN4220 ugtP deletion, OD600 (AID 1259309);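 note: plate controls were untreated wells for no effect and antibiotic for full effect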
Conditions: 16 h, stronger effect = higher value
In the case of `CCCn1c(=O)c(C(=O)Nc2cc(C)ccn2)c(O)c2ccccc21`, the growth inhibition is reported as 11.7%.
`Clc1ccc(Nc2ccc3ccccc3n2)cc1` gave a growth inhibition of -34.6%.
In the case of `COc1ccc(NC(=O)ON=Cc2ccc(Br)cc2)cc1`, the growth inhibition is reported as 4.87%.
In the case of `COc1ccc(OC)c(C=NNC(=O)c2ccc(-c3ccccc3)cc2)c1`, the growth inhibition is reported as 1.81%.
In the case of `N#C/C(=C(/O)Cc1cccc2ccccc12)c1nc2ccccc2s1`, the growth inhibition is reported as 88% (active).
For `N=C1C(c2nc3ccccc3s2)=C(O)CN1NC(=O)c1ccc([N+](=O)[O-])cc1`, the growth inhibition was -0.97%.
For `C[C@]12CCC3c4ccc(OC(=O)c5ccccc5)cc4CCC3C1CCC2O` (some centres undefined), the growth inhibition was 19.4%.
`COc1ccc(C=NNC(=O)c2cccc3ccccc23)c(OC)c1OC` gave a growth inhibition of 7.75%.
For `O=C(/C=C/c1ccco1)NC(=S)Nc1ccccc1Br`, the growth inhibition was 90.7% (active).
Compound `Oc1ccccc1C=NNc1nccnc1Cl` has a growth inhibition of 0.00308%.
Compound `O=C(/C=C/c1ccco1)NC(=S)N1CCCCC1` has a growth inhibition of 7.55%.
For `Cc1ccc(SC(=NS(=O)(=O)c2ccc(Cl)cc2)c2ccccc2)cc1`, the growth inhibition was 60.7%.
Compound `CCN(CC)Cc1c(C(=O)NN=Cc2ccncc2)nnn1-c1nonc1N` has a growth inhibition of 4.89%.
For `COc1ccc(/C=C/C(=O)c2cc(Br)ccc(=O)c2O)cc1`, the growth inhibition was 95.4% (active).
In the case of `N#Cc1nc(-c2ccc(OCc3ccccc3)cc2)oc1NCCCN1CCOCC1`, the growth inhibition is reported as 85.2% (active).
For `O=S1(=O)C[C@@H]2N=C(NN=Cc3ccccc3)S[C@@H]2C1`, the growth inhibition was -0.808%.
In the case of `Cc1ccc(NC(=S)Nc2ccc(F)cc2)cc1`, the growth inhibition is reported as -2.35%.
Work on `O=C(CNC(=O)c1ccc(-c2ccccc2)cc1)OCc1ccc(Cl)cc1` yielded a growth inhibition of 19.4%.
`COc1ccc(C2C3=C(CCCC3=O)N(CC(=O)O)C3=C2C(=O)CCC3)cc1` showed a growth inhibition of 7.87%.
In the case of `Cc1c(O)ccc(C(Cc2ccc3ccccc3n2)=NN)c1O`, the growth inhibition is reported as 7.02%.
`CCCC12CN3CCN(CC(C3)C1=NNC(=O)Nc1ccccc1)C2` gave a growth inhibition of 1.17%.
Work on `O=C(CN1CCN(Cc2ccccc2)CC1)NN=Cc1ccc(Br)s1` yielded a growth inhibition of -1.87%.
`CC(C)(C)OC(=O)NC(Cc1ccccc1)C(=O)NC(CO)C(O)C1CC1C(=O)NC1CC1` (centres undefined) showed a growth inhibition of -0.531%.
`CC(=NNC(=O)CSc1nc2ccccc2o1)c1cccc(O)c1` showed a growth inhibition of 1.7%.
`COc1ccccc1CN(C)C(=O)c1cc2ccccc2o1` gave a growth inhibition of 9.31%.
With `CC(C)NC(=O)N(C)CC1Oc2ccc(NC(=O)Nc3ccc(C(F)(F)F)cc3)cc2CC(=O)N(C(C)CO)CC1C` (centres undefined) the growth inhibition was -1.09%.
`Cc1nc2cc(NC(=O)Nc3cccc(F)c3)ccc2n1C` showed a growth inhibition of -1.04%.
Compound `C#CCOCCOCCOCCNc1nc(N2CCN(C(=O)C(CCCCN)n3cc(C(N)CC(C)C)nn3)CC2)nc(N2CCN(C(=O)C(CCCCN)n3cc(C(N)CC(C)C)nn3)CC2)n1` (centres undefined) has a growth inhibition of 0.321%.
In the case of `Cn1c(=O)[nH]c(=O)c2c1nc(N1CCCCC1)n2CC=NNc1ccc(C(=O)O)cc1`, the growth inhibition is reported as 10.4%.
Compound `Nc1scc[n+]1Cc1cccc2cccnc12` has a growth inhibition of 3.29%.
`Cc1nnsc1C(=O)NN=Cc1ccccc1Cl` gave a growth inhibition of 0.586%.
Work on `CC(=NNC(=O)c1nnn(-c2nonc2N)c1-c1cccs1)c1ccc(O)cc1` yielded a growth inhibition of -2.71%.
For `N#Cc1ccc(CSc2ncccn2)cc1`, the growth inhibition was 7.1%.
`COc1ccc(S(=O)(=O)N2CCN(c3ncnc4c(-c5ccccc5)nsc34)CC2)cc1` gave a growth inhibition of 5.08%.
Work on `COc1cccc(C=NNc2ncnc3c2ncn3Cc2ccccc2)c1O` yielded a growth inhibition of 2.15%.
For `O=C(Nc1nnc(-c2ccc(Cl)cc2)o1)c1ccccc1Br`, the growth inhibition was 97.7% (active).
Work on `OCc1ccc(OCCCOc2cccc3cccnc23)cc1` yielded a growth inhibition of -3.52%.
For `O=C(OCc1ccc(-c2ccccc2)cc1)c1cccc(O)c1`, the growth inhibition was 100% (active).
Work on `COc1ccc(Cl)cc1NC(=O)CN(C)C(=O)CNC(=O)C12CC3CC(CC(C3)C1)C2` yielded a growth inhibition of -1.84%.
In the case of `C/C(C=NNC(=O)CSc1nc2ccccc2n1C)=C\c1ccco1`, the growth inhibition is reported as 3.58%.
With `Cc1c(CCOC(=O)CC23CC4CC(CC(C)(C4)C2)C3)sc[n+]1Cc1ccc([N+](=O)[O-])cc1` the growth inhibition was 101% (active) and 100% (active).
In the case of `NC(=O)N1CCCC1C(=O)Nc1ccc(Cl)c(Cl)c1` (centres undefined), the growth inhibition is reported as 3.8%.
In the case of `Cn1cccc1CC(=O)NN=Cc1ccco1`, the growth inhibition is reported as -0.545%.
With `COc1ccc(C(=O)NN=Cc2ccc(OC(=O)c3cccc4ccccc34)c([N+](=O)[O-])c2)cc1` the growth inhibition was 96.8% (active).
For `C#CCNC(=O)C1=CC(c2csc3ccccc23)CC(OCCCCO)O1` (centres undefined), the growth inhibition was -11.2%.
With `O=C(NC(=S)Nc1cccc2c(O)cccc12)c1cccc(Br)c1` the growth inhibition was 99.6% (active).
`COc1ccc(C2NC(=O)c3ccccc3N2)cc1` (centres undefined) gave a growth inhibition of 6.04%.
For `FC(F)(F)c1cccc(NC(=S)Nc2cccc(Cl)c2)c1`, the growth inhibition was 93.1% (active).
`CCc1ccc(NC(=O)c2ccc(Cn3cc([N+](=O)[O-])cn3)cc2)cc1` showed a growth inhibition of 5.62%.
In the case of `C=CCOc1ccc(C(O)=C2C(=O)C(=O)N(CCCOC)C2c2ccc(O)c(OC)c2)cc1` (centres undefined), the growth inhibition is reported as 8.37%.
For `O=C(CN1CCCCCC1)Nc1ccc(Br)cc1Br`, the growth inhibition was 4.57%.
For `CCOc1ccc2ccccc2c1C=NNC(=O)CNC(=O)C(c1ccccc1)c1ccccc1`, the growth inhibition was 22.4%.
With `CC1(C)c2[nH]c3ccccc3c2CC2C(=O)N(Cc3ccccc3F)C(=O)N21` (centres undefined) the growth inhibition was 2.24% and -4.9%.
Compound `COc1cccc(C2C3=C(N=c4sc(=Cc5cccc(O)c5)c(=O)n42)c2ccccc2CC3)c1OC` (centres undefined) has a growth inhibition of -7.58%.
In the case of `O=C(NC(Nc1nc2ccc([N+](=O)[O-])cc2s1)(C(F)(F)F)C(F)(F)F)c1ccccc1`, the growth inhibition is reported as 100% (active).
With `Cc1ccc(S(=O)(=O)N=Cc2ccco2)cc1` the growth inhibition was 4.28%.
In the case of `Cc1cccc(NC(=O)CSC(N)=O)c1C`, the growth inhibition is reported as 8.69%.
Work on `CC1CN(C(C)CO)C(=O)c2cc(NS(=O)(=O)c3ccccc3)ccc2OC1CN(C)C(=O)Nc1ccc2c(c1)OCO2` (centres undefined) yielded a growth inhibition of 1.83%.
With `COc1cc(CCCN2C(=O)C(=O)NCC2CC2CCCCC2)cc(OC)c1OC` (centres undefined) the growth inhibition was 2.58%.
